From PubChem
aSyn 5UTR act – Activators via SNCA 5'UTR binding, MLPCN. alpha-synuclein 5'UTR reporter, activators screen. activity score, % (tested at 7.5 µM), hits read low. 300,000 compounds, 7.1% hits; in the data active = activity score below about -60%
* marks the source's active call; other numbers are inactive results. These entries were drawn from the full list.

SMILES	aSyn 5UTR act
C/C(=N\NC(=O)c1ccccc1)c1ccc(N2CCCCC2)cc1	-86*
CCOc1ccc(-c2nnc(-c3cccs3)o2)cc1OCC	-86*
COc1ccc(/C=N/Nc2ccc(C(=O)O)cc2)c(OC)c1OC	-118*
CN(C)c1ccc(N=Nc2ccc(C(=O)O)cc2)cc1	64
Cc1ccc2nc(-c3ccc(NS(=O)(=O)c4c(C)n(C)c(=O)n(C)c4=O)cc3)sc2c1	-94*
COc1ccc(NS(=O)(=O)c2cc(-c3cnc(C4CC4)o3)ccc2C)cc1	82
COc1cc(C(=O)Oc2ccccc2/C=N/NC(=O)c2ccc(C)c(Cl)c2)cc(OC)c1OC	84
O=c1nc2c(-c3cccc(Br)c3)n[nH]n2c2ccccc12	-176*
CCCN(C(=O)c1cccs1)c1nnc(-c2ccncc2)s1	-100*
CCN(CC)c1ccc(NC(=O)c2cnn(CC)c2)cc1	-95*
O=C(Nc1ccc2c(c1)OCO2)c1cnn2cccnc12	-141*
C=CCN(C(=O)CSC1=NC(=O)CN1C(C)=O)c1nc(C)c(-c2ccccc2)s1	-118*
Brc1ccc(-c2nc(N/N=C/c3cccnc3)c3ccccc3n2)cc1	-92*
O=C(NCCc1ccccc1)C(=O)NC1CCCCC1	-105*
COc1cc(/C=N/NC(N)=S)ccc1OCc1ccc(C)cc1	-179*
COc1ccsc1NC(=O)OCc1ccc(Cl)cc1	-69*
COc1cc(-c2nc(-c3ccc(Br)o3)no2)cc(OC)c1OC	-76*
Nc1nn(-c2cccc(F)n2)cc1-c1ccccc1	-113*
Cc1cc(C(=O)Nc2ccccn2)no1	-104*
CCOc1c2ccc(C(=O)NCCc3cccs3)cc2nn1CC	-130*
O=C(NC1CCCCCCC1)c1cc(F)c(F)cc1Cl	-81*
CC(C)CC(=O)NC(c1cccs1)c1ccc2cccnc2c1O (configuration not stated)	74
COc1ccc(-c2nc(-c3cccc(C)c3)nc(N3CCN(C)CC3)c2C#N)cc1	59
CC(=O)c1ccc(Nc2c3c(nc4ccccc24)CCCC3)cc1	-195*
CN(C)c1ccc(Nc2ncnc3ccc(Br)cc23)cc1	-72*
SMILES	aSyn 5UTR act
Clc1cc(Cl)c(OCc2nc(-c3ccccn3)no2)cc1Cl	-85*
COc1ccc(-c2nnc(SCc3ccccc3F)o2)cc1	-163*
CCCN1CCC(=O)N([C@H](CSc2ccc(Br)cc2)c2ccccc2)CC1	-120*
CC(=O)Oc1ccc(C(=O)[C@H]2[C@H]3C(=O)N(c4ccc(C)cc4)C(=O)[C@H]3[C@@H]3C=CC=NN32)cc1	-62*
CC(=O)Nc1nc(-c2ccc3c(c2)CCN3C(=O)C2CC2)c(C)s1	-255*
COc1ccc(-c2noc(CCCC(=O)O)n2)cc1	89
Cc1ccc(NC(=O)CCNC(=O)c2ccc(Cl)cc2)nc1	-80*
Cc1cccc(NC(=O)CSc2nccn2Cc2ccco2)c1	-89*
Cc1nc(NC(=O)c2ccccc2)sc1-c1csc(Nc2cccc(F)c2)n1	-81*
CC(=O)c1cccc(NC(=O)/C=C/c2ccc([N+](=O)[O-])s2)c1	-326*
O=C(NC1CCCCCCC1)c1cccc(Cl)c1	-166*
COc1ccc(/C=C/C2=NNC(=O)CC2)cc1	60
CCCn1c(=O)c2ccccc2n2c(SCc3nc4ccccc4s3)nnc12	-160*
CCN1CCN(c2cc3c(nn2)Oc2ccccc2N3C)CC1	-128*
CCOc1ccc(N/C(C)=C/C(=O)c2ccc3c(c2)OCCO3)cc1	-204*
COc1ccc(CNC(=O)Nc2ccccc2)cc1	-114*
Cc1c(C(=O)Oc2ccc(-c3cnc4ccccc4n3)cc2)cccc1[N+](=O)[O-]	-108*
O=C(Nc1cccc(F)c1)c1ccc2ncsc2c1	-204*
O=C(Nc1ccc(N2CCOCC2)cc1)c1ccc([N+](=O)[O-])o1	-103*
CCN1CCN(C(=S)c2ccc(-c3ccccc3)cc2)CC1	66
Cc1ccc(NC(=O)/C=C/c2ccc([N+](=O)[O-])s2)c(C)c1	-93*
O=C(Nc1ccccc1)Nc1ccc(Oc2cccnc2)nc1	-105*
COc1cccc(N=CC=C2OC(C)(C)C(C)(C)O2)c1	-99*
Cc1ccccc1Nc1nnc(SCC2CCCCO2)s1 (configuration not stated)	-85*
CSc1nc2ccc3nc(NC(=O)c4cccs4)sc3c2s1	-370*
SMILES	aSyn 5UTR act
N/C(Cc1nc(-c2ccc(Br)cc2)cs1)=N\O	-96*
Cc1ccc(C(=O)NC(C)C2CC3CCC2C3)c(C)c1 (configuration not stated)	-102*
O=C1C(C=Nc2ccc(F)cc2)=C(O)c2ccccc21	-214*
CC(=O)c1c(C)[nH]c(C(=O)OCc2ccc(F)cc2Cl)c1C	-68*
O=C(NCc1ccco1)c1ccc2c(c1)C(=O)c1ccccc1-2	-77*
COc1ccccc1C(=O)N1CCN(CCNC(=O)C(=O)Nc2ccc(Br)c(C)c2)CC1	-89*
CCOc1ccc(CNc2nc3ccccc3n2C)cc1	-125*
Cc1ccccc1-c1ccc(C(=O)Nc2cccc(F)c2)o1	-128*
Cc1ccc(Nc2ncc3c(n2)CC(C)CC3=O)c(C)c1 (configuration not stated)	-82*
Nc1ccc(C(=O)Nc2ccc(NC(=O)c3ccco3)c(O)c2)cc1	-82*
O=[N+]([O-])c1cccc(-c2cn(-c3ccccc3)c(=S)[nH]2)c1	-179*
CC(=O)c1ccc(NC(=O)Cc2cccs2)cc1	-84*
CCOc1ccc(CC(=O)Nc2ccc(-c3ccc4nnc(C)n4n3)cc2)cc1	-87*
COCCNC(=O)CSc1nc(-c2ccccc2)cs1	-73*
COc1ccc2nc(NC(=O)C3COc4ccccc4O3)sc2c1 (configuration not stated)	-80*
CCOC(=O)c1c(NC(=O)CSc2cccc[n+]2[O-])sc(C(=O)Nc2ccccc2)c1C	-105*
O=C(CCl)Nc1c(C(=O)Nc2ccc3c(c2)OCCO3)oc2ccccc12	-139*
CCOC(=O)CN1C(=O)S/C(=C/c2cc(C)n(-c3ccccn3)c2C)C1=O	-150*
CC1Cc2cc(/C(O)=C3/C(=O)C(=O)N(Cc4ccco4)C3c3cccs3)ccc2O1 (configuration not stated)	-82*
O=C(c1cc(COc2ccc3c(c2)CCCC3)on1)N1CCCC1	-118*
CNC(C)C#Cc1ccc2c(=O)c3cc(C)c(C)cc3oc2c1 (configuration not stated)	-227*
COc1ccc(NC(=O)c2cc3ccc(O)cc3o/c2=N\O)cc1	-155*
O=C(Nc1ccc([N+](=O)[O-])cc1)C(Cc1ccccc1)N1C(=O)c2cccc3cccc(c23)C1=O (configuration not stated)	56
CN(C)CCCN(C(=O)c1ccc(S(=O)(=O)N2CCc3ccccc32)cc1)c1nc2ccc(Cl)cc2s1	58
COc1ccc(C)cc1NC(=O)C1COc2ccccc2O1 (configuration not stated)	-67*
SMILES	aSyn 5UTR act
Cc1ccccc1C(=O)O/N=C(\N)c1cccc([N+](=O)[O-])c1	-275*
COc1ccc2c(c1)c(C(=O)N/N=C/c1ccc(Br)cc1)c(C)n2C	-116*
CCOc1ccc(N(CC(=O)Nc2ccccc2OCC)S(=O)(=O)c2c(C)noc2C)cc1	95
COc1ccc(-c2ccc(-c3nnn(CC(C)=O)n3)cc2)cc1	-189*
Clc1ccc(/C=N/NC(=Nc2ccccc2)c2ccccn2)c(Cl)c1	-82*
CCOc1ccc2nc(SCC(=O)c3ccccc3)sc2c1	-100*
COc1ccc(NC(=O)c2oc3ccccc3c2NC(=O)c2ccc3c(c2)OCO3)cc1	-68*
CCn1ncc(Br)c1C(=O)Nc1cc(C)cc(C)c1	-71*
Nc1nonc1-n1nnc(C(=O)N/N=C/C=C/c2ccccc2)c1CSC1=NCCS1	-80*
